From PubChem BioAssay (NCATS)
Records with an inconclusive call do not appear. Active and inactive are the calls of the source. The call rests on the fitted dose curve; in most records, active means well fitted curve in the direction sought with a large enough effect; inconclusive means small, poorly fitted or top-dose-only effect, or another doubt; inactive means no such curve, though single readings can be large; an effect the other way counts as inactive or inconclusive.

What was measured:
[1] = Panc-1005 Cancer Cell Toxicity qHTS against the NCATS CANVASS Library (AID 1347349); further: nearly all actives have a fitted effect of over 60% in size; further: potency means the concentration at half of the fitted maximal effect
Procedure, shortened: (§1)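 Per well, 1000 cells; exposure 72 h with compound at 11 final concentrations; readout CellTiter-Glo luminescence.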

[2] = SW1088 Cancer Cell Toxicity qHTS against the NCATS CANVASS Library (AID 1347350); further: nearly all actives have a fitted effect of over 75% in size; further: potency means the concentration at half of the fitted maximal effect
Procedure, shortened: as §1

[3] = COV-362 Cancer Cell Toxicity qHTS against the NCATS CANVASS Library (AID 1347352); further: potency means the concentration at half of the fitted maximal effect
Procedure, shortened: (§2)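 qHTS cytotoxicity: compounds tested in 11 concentrations on 1000 seeded cells per well over 72 h; bortezomib served as control; signal from CellTiter-Glo luminescence.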

[4] = A2780 Cisplatin Sensitive Ovarian Cancer Cell Toxicity qHTS against the NCATS CANVASS Library (AID 1347353); further: nearly all actives have a fitted effect of over 60% in size; further: potency means the concentration at half of the fitted maximal effect
Procedure, shortened: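 Seventy-two-hour exposure of cisplatin-sensitive A2780 ovarian cells to an 11-concentration qHTS series; cytotoxicity is inferred from loss of ATPLite luminescence. Bortezomib titration served as positive control.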

[5] = UWB1.289-WTBRCA1 Cancer Cell Toxicity qHTS against the NCATS CANVASS Library (AID 1347354)
Procedure, shortened: as §2

[6] = KB-8-5-11 Cancer Cell Toxicity qHTS against the NCATS CANVASS Library (AID 1347364); further: nearly all actives have a fitted effect of over 75% in size
Procedure, shortened: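 Natural products were titrated in 11 points onto KB-8-5-11 cells, 500 per well, and cytotoxicity was scored from CellTiter-Glo luminescence after 72 hr culture.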

[7] = G06 Cancer Cell Toxicity qHTS against the NCATS CANVASS Library (AID 1347368); further: nearly all actives have a fitted effect of over 60% in size; further: potency means the concentration at half of the fitted maximal effect
Procedure, shortened: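 Cytotoxicity toward canine glioma G06 cells is scored from cellular ATP via luminescence after 72 hr compound exposure at 500 cells/well.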

[8] = DH5-alpha competent E. coli microbial cell viability qHTS against the NCATS CANVASS Library (AID 1347377); details: outcome: dose series up to 46.1 µM unless noted
Procedure, shortened: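 Cell viability of competent DH5-alpha E. coli is scored from ATP content by luminescence. Cells sit overnight at 37C with compound across an 11-point concentration series.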

[9] = qHTS for H2AX Agonists against the NCATS CANVASS Library (AID 1347378);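 further: phospho-H2AX S139 level in CHO-K1 lysates by TR-FRET emission ratio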; further: potency means the concentration at half of the fitted maximal effect
Procedure, shortened: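 Signal is the 665/620 nm emission ratio from europium cryptate and d2 antibody pair, rising with S139-phosphorylated H2AX. CHO-K1 cells saw test agents for 3 hr at 37C; detection ran 24 hr at room temperature.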

[10] = Cytotoxicity qHTS for assessment of Hepg2 cells membrane integrity screened against the NCATS CANVASS Library (AID 1347387)
Procedure, shortened: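 Fluorescence proportional to lysed-cell number, from LDH leaking out of HepG2 cells exposed 5 hr at 37C to 0.59 nM - 46 uM compound (11-point qHTS), is measured after 10 min with CytoTox-ONE.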

[11] = qHTS assay for small molecule disruptors of mitochondrial membrane potential screened against the NCATS CANVASS Library (AID 1347389); further: nearly all actives have a fitted effect of over 60% in size; further: potency means the concentration at half of the fitted maximal effect
Procedure, shortened: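 Compounds tested in 11-point qHTS series on HepG2 cells for 1 hr; membrane-potential dye added for 30 min at 37C. Lower red-to-green ratio indicates loss of potential.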

[12] = Secretion counterscreen for inhibitors of the SERCaMP assay screened against the NCATS CANVASS Library (AID 1347390);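 further: light from luciferase secreted into medium read as a measure of general secretion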; further: potency means the concentration at half of the fitted maximal effect
Procedure, shortened: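 Natural products are titrated in an 11-point series up to 77 uM onto SH-SY5Y-GLuc STOP cells for 20 h. Secreted reporter activity is measured as coelenterazine-driven luminescence, with Brefeldin A on each plate.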

[13] = qHTS for activators of Nrf2/ARE signaling pathway screened against the NCATS CANVASS Library (AID 1347391); further: nearly all actives have a fitted effect of over 60% in size; further: potency means the concentration at half of the fitted maximal effect
Procedure, shortened: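 Cells carrying an ARE-driven beta-lactamase reporter (HepG2 background) are dosed for 16 h, then stained with CCF4. Cell viability in the same wells is measured by CellTiter-Glo luminescence.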

[14] = qHTS for activators of dead-cell proteases activity screened against the NCATS CANVASS Library (AID 1347392);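 further: luminescence from protease leaking out of membrane-damaged cells cleaving impermeant substrate; rising signal means more cytotoxicity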
Procedure, shortened: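 HepG2 cells (2000/well) attached 18 h at 37C, then exposed 5 h to compounds (11-point qHTS). Dead-cell protease activity read as luminescence from cell-impermeant AAF-aminoluciferin substrate after 15 min at room temperature.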

[15] = qHTS for inhibitors of ER calcium dysfunction: SERCaMP assay screened against the NCATS CANVASS Library (AID 1347393); further: nearly all actives have a fitted effect of over 40% in size; further: potency means the concentration at half of the fitted maximal effect
Procedure, shortened: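 qHTS in SH-SY5Y reporter cells: 16 h compound pretreatment, 4 h thapsigargin, then secreted Gaussia luciferase measured by luminescence.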

[16] = Vero-766 cells viability qHTS against the NCATS CANVASS Library: Counterscreen for Zika virus inhibition assay (AID 1347394)
Procedure, shortened: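 Counterscreen for toxicity: Vero 766 cells exposed 72 h to an 11-point compound series, viability by CellTiter-Glo.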

[17] = qHTS for inhibitors of Wild type Zika virus screened against the NCATS CANVASS Library (AID 1347396);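 further: ATP luminescence of surviving cells so rescue from viral cell killing; series mostly up to about 46 µM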
Procedure, shortened: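 Using ATP-based luminescence (CellTiter Glo), this screen scores rescue of Vero 766 cells from wild-type Zika killing at 72 h post-infection. Compounds are tested in a concentration series.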

[18] = tested on: NAD(P)H diaphorase (Clostridium kluyveri); test: Diaphorse counterscreen qHTS: Assay Interference Panel against the NCATS CANVASS Library (AID 1347362)
Procedure, shortened: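 Clostridium kluyveri diaphorase in PBS with 0.01% Tween-20 was preincubated 15 min at room temperature in the dark with compounds (11-point series). Resorufin fluorescence (ex 525/20, em 598/25) was read 5 min after adding resazurin/NADH.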

[19] = qHTS for Hypoxia signaling pathway (HIF-1) agonists against the NCATS CANVASS Library (AID 1347375)
Procedure, shortened: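 Inducers of HIF-1 signaling were detected in ME-180 cells bearing an HRE-driven beta-lactamase reporter after 17 h compound exposure. Activity came from CCF4-AM FRET emission ratio (460/530 nm) in qHTS format.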

[20] = qHTS for Inflammasome Signaling Inhibitors: IL-1-beta AlphaLISA screen against the NCATS CANVASS Library (AID 1347379);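 further: human THP-1 cells primed with LPS then triggered with ATP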
Procedure, shortened: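 Human THP-1 cells were pretreated 1 hr at 37 °C with compounds (up to 57.5 uM final), then stimulated with LPS (250 ng/mL final) and ATP (1.25 mM final). Secreted IL-1B was read by AlphaLISA after 16 hr.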

Measured: Potency

C[C@@H]1O[C@@H](Oc2c(-c3ccc(O)cc3)oc3cc(O)cc(O)c3c2=O)[C@H](O)[C@H](O)[C@H]1O
not listed: [18] | [19] | [20]
inactive: all other assays above

C[C@@H]1O[C@@H](O[C@@H]2[C@@H](O)[C@H](O[C@@H]3[C@@H](O)[C@@H](O)C(O[C@H]4[C@H](OC(=O)[C@]56CCC(C)(C)C[C@H]5C5=CCC7[C@@]8(C)C[C@H](O)[C@H](O[C@@H]9C[C@H](CO)[C@@H](O)[C@H](O)[C@H]9O)[C@@](C)(CO)C8[C@H](O)C[C@@]7(C)[C@]5(C)CC6)OC[C@H](O)[C@@H]4O)O[C@H]3C)OC[C@H]2O)[C@H](O)[C@H](O)[C@H]1O (stereo partly specified)
not listed: [7]
inactive: all other assays above

C/C1=C/[C@@H](C)[C@H](O)C/C=C/CC/C=C/C(=O)O[C@@H]1[C@H](C)C(=O)/C=C/CC1CC(=O)NC(=O)C1
active: [1] 11.9 µM | [2] 21.1 µM | [4] 3.72 µM | [7] 14.8 µM | [20] 13.7 µM | [13] 2.34 µM | [15] 4.31 µM
not listed: [3] | [5] | [11] | [12]
inactive: all other assays above

C=C(C)[C@@H]1CC[C@]2(C)CC[C@]3(C)[C@H](CC[C@@H]4[C@@]5(C)CC[C@H](O)C(C)(C)[C@@H]5CC[C@]43C)[C@@H]12
inactive: all assays above

COc1c(O)cc2oc(-c3ccccc3)cc(=O)c2c1O
active: [4] 20.9 µM | [13] 13.2 µM | [15] 34.3 µM
not listed: [6] | [11] | [16] | [17]
inactive: all other assays above

O=C1CC(c2cc(O)cc(O)c2)Oc2cc(O)ccc21 (stereo unspecified)
active: [4] 3.72 µM | [11] 7.41 µM | [15] 8.6 µM
not listed: [7] | [9] | [12] | [13] | [18]
inactive: all other assays above

CC(C)(Br)[C@@H](Cl)C[C@H](Br)[C@](C)(Cl)/C=C/Br
active: [4] 2.35 µM | [7] 13.2 µM | [11] 16.6 µM | [15] 21.6 µM
not listed: [1] | [2] | [3] | [6] | [13] | [20]
inactive: all other assays above

C=CC(C)(C)C(=O)[C@@H](C)[C@@H]1CC[C@](C)(C=C)O1
not listed: [4]
inactive: all other assays above

CN1CCc2cc3c(c4c2[C@H]1[C@@H](O)c1ccccc1-4)OCO3
inactive: [2] | [5] | [19] | [9] | [10] | [14] | [16] | [17]
active: [1] 16.8 µM | [11] 11.7 µM | [13] 20.9 µM | [15] 34.3 µM

C=C1C(=O)O[C@H]2[C@H]1CC/C(CO)=C\CC[C@@]1(C)O[C@@H]21
active: [1] 10.6 µM | [3] 13.3 µM | [4] 2.96 µM | [7] 11.8 µM | [9] 21.7 µM | [20] 6.11 µM | [12] 34.3 µM | [15] 4.31 µM
inactive: [18] | [19] | [8] | [13] | [16] | [17]

CCCCCCCCC[C@@H]1C[C@@H]2CC[C@H]3[C@@H](C(=O)OCCCCN=C(N)N)[C@@H](C)N=C(N1)N23
active: [1] 14.7 µM | [2] 13.1 µM | [3] 13 µM | [7] 2.05 µM | [20] 21.2 µM
not listed: [4] | [5] | [6] | [8] | [9] | [19]
inactive: all other assays above
